{
  "source": "paper PMC5540273",
  "about": "(PLoS ONE, 2017);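 also: KINOMEscan kinase panel screen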",
  "data": [
    {"system": "CLK4", "details": "concentration: 1 μM, replicates: in singlicate; n = 1", "units": {"%Inh": "%"}, "values": [
      {"smiles": "CCCC(=O)Nc1n[nH]c2ncc(-c3cccc4ccccc34)cc12", "note": "[SB-642057]", "%Inh": 8},
      {"smiles": "Nc1nc(N)c2nc(-c3ccccc3)[nH]c2n1", "note": "[SKF-12778]", "%Inh": 32},
      {"smiles": "Cl.c1ccc(Cn2cnc3cc(Nc4ncnc5ccccc45)ccc32)cc1", "note": "[GW272142]", "%Inh": 20},
      {"smiles": "COc1cccc(-n2cnc3c(N)ncnc32)c1", "note": "[SKF-97416]", "%Inh": 0},
      {"smiles": "COC(=O)c1c(-c2ccccc2)c2cc(Br)ccc2c(=O)n1Cc1ccc(S(C)(=O)=O)cc1", "%Inh": 13},
      {"smiles": "COc1cccc(C2=C(Nc3cccc(C(=O)O)c3)C(=O)NC2=O)c1", "note": "[SB-390770]", "%Inh": 20},
      {"smiles": "O=C1NC(=O)C(c2ccccc2)=C1Nc1cccc(O)c1", "note": "[SB-390534]", "%Inh": 10},
      {"smiles": "O=c1cc(N2CCOCC2)nc2n(Cc3ccc(F)c(Cl)c3)ccn12", "note": "[GSK2297099]", "%Inh": 45},
      {"smiles": "Cc1nnc(-c2ccc3ncn(-c4ccc(S(C)=O)cc4)c3c2)o1", "note": "(centres unmarked)", "%Inh": 40},
      {"smiles": "CCc1nc(-c2cccc(C)c2)c(-c2ccncc2)s1", "%Inh": 0},
      {"smiles": "CCn1c(-c2ccoc2)nc2cnccc21", "note": "[SB-733887]", "%Inh": 3},
      {"smiles": "COc1cc2ncn(-c3cc(OCc4ccc(S(C)(=O)=O)cc4)c(C(N)=O)s3)c2cc1OC", "note": "[GW869979]", "%Inh": 0},
      {"smiles": "COc1ccc(-c2coc3ccc(-c4nnc(SCc5cccc(C#N)c5)o4)cc23)cc1", "%Inh": 57},
      {"smiles": "Fc1cccc(CSc2nnc(-c3ccc4c(c3)CCO4)o2)c1", "%Inh": 78},
      {"smiles": "Cc1ccc(Oc2ccc(Nc3ncnc4cc[nH]c34)cc2C)cn1", "%Inh": 24},
      {"smiles": "COc1ccc(-n2cnc3c(N)ncnc32)cc1", "note": "[SKF-97236]", "%Inh": 47},
      {"smiles": "COc1cc(Nc2nccc(N3CCC(NC(=O)C(C)c4ccc(Cl)cc4)C3)n2)cc(OC)c1OC", "note": "(centres unmarked) [GSK1379757]", "%Inh": 18},
      {"smiles": "Cc1nn2c(=O)cc(N3CCOCC3)nc2n1Cc1cccc(Cl)c1Cl", "note": "[GSK2342769]", "%Inh": 22},
      {"smiles": "COc1ccc(-c2cc3c(C)nc(N)nc3n([C@H]3CC[C@H](O)CC3)c2=O)cn1", "%Inh": 0},
      {"smiles": "COc1cc2ncn(-c3cc(OCc4ccncc4)c(C(N)=O)s3)c2cc1OC", "note": "[GSK336313]", "%Inh": 0},
      {"smiles": "COc1cc(Nc2nccc(N3CCC(NC(=O)C4COc5ccccc5O4)C3)n2)cc(OC)c1OC", "note": "(centres unmarked) [GSK1379761]", "%Inh": 0},
      {"smiles": "Nc1ncnc2c1ncn2-c1cccc(F)c1", "note": "[SKF-97560]", "%Inh": 0},
      {"smiles": "CCC(=O)c1c(-c2ccccc2)c2cc(Cl)ccc2c(=O)n1Cc1cc(C(=O)NC2CC2)n(C)n1", "%Inh": 0},
      {"smiles": "Nc1n[nH]c2ncc(-c3ccccc3)cc12", "note": "[SB-517081]", "%Inh": 66},
      {"smiles": "Cc1nc(N(C)[C@H]2CN(C(=O)CC#N)CC[C@H]2C)c2cc[nH]c2n1", "%Inh": 0},
      {"smiles": "CC(C)(C)c1ccc(C(=O)Nc2cn3cc(-c4ccccc4)ccc3n2)cc1", "%Inh": 7},
      {"smiles": "FC(F)(F)c1ccc(-c2ncn(CCCN3CCOCC3)c2-c2ccncc2)cc1", "note": "[SB-217780]", "%Inh": 0},
      {"smiles": "O=C(Nc1n[nH]c2nc(-c3ccccc3)c(Cl)cc12)C1CC1", "note": "[SB-734909]", "%Inh": 0},
      {"smiles": "COc1ccc(-c2cc3c(C)nc(N)nc3n([C@H]3CC[C@H](OCCO)CC3)c2=O)cn1", "%Inh": 0},
      {"smiles": "Cc1ccc(-c2ccc3c(ccc4sc5c(c43)NC[C@@H](C)N=C5N(C)C)n2)cn1", "%Inh": 0},
      {"smiles": "Nc1n[nH]c2nnc(-c3ccccc3)c(-c3ccccc3)c12", "note": "[GW554060]", "%Inh": 12},
      {"smiles": "CCC(=O)c1c(-c2ccccc2)c2cc(Cl)ccc2c(=O)n1Cc1ccc(C(=O)O)cc1", "%Inh": 0},
      {"smiles": "CCS(=O)(=O)c1ccc(OC)c(Nc2ncc(-c3ccc(F)cc3)o2)c1.Cl", "note": "[GW591947]", "%Inh": 23},
      {"smiles": "CCS(=O)c1ccc(-c2coc3ccc(-c4nnc(C)o4)cc23)cc1", "note": "(centres unmarked)", "%Inh": 5},
      {"smiles": "O=C(NCc1cccs1)c1cc(C(=O)c2c(Cl)cccc2Cl)c[nH]1", "note": "[GW823670]", "%Inh": 0},
      {"smiles": "COc1cccc(C2=C(N(C)c3ccccc3)C(=O)NC2=O)c1", "note": "[SB-334865]", "%Inh": 13},
      {"smiles": "OCCCNc1nccc(-c2c(-c3cccc(C(F)(F)F)c3)nn3cc(C(F)(F)F)ccc23)n1", "note": "[GW630813]", "%Inh": 16}
    ]},
    {"system": "CSF1R-autoinhibited", "details": "concentration: 1 μM, replicates: in singlicate; n = 1", "units": {"%Inh": "%"}, "values": [
      {"smiles": "CCCC(=O)Nc1n[nH]c2ncc(-c3cccc4ccccc34)cc12", "note": "[SB-642057]", "%Inh": 0},
      {"smiles": "Nc1nc(N)c2nc(-c3ccccc3)[nH]c2n1", "note": "[SKF-12778]", "%Inh": 0},
      {"smiles": "Cl.c1ccc(Cn2cnc3cc(Nc4ncnc5ccccc45)ccc32)cc1", "note": "[GW272142]", "%Inh": 0},
      {"smiles": "COc1cccc(-n2cnc3c(N)ncnc32)c1", "note": "[SKF-97416]", "%Inh": 16},
      {"smiles": "COC(=O)c1c(-c2ccccc2)c2cc(Br)ccc2c(=O)n1Cc1ccc(S(C)(=O)=O)cc1", "%Inh": 7},
      {"smiles": "COc1cccc(C2=C(Nc3cccc(C(=O)O)c3)C(=O)NC2=O)c1", "note": "[SB-390770]", "%Inh": 0},
      {"smiles": "O=C1NC(=O)C(c2ccccc2)=C1Nc1cccc(O)c1", "note": "[SB-390534]", "%Inh": 0},
      {"smiles": "O=c1cc(N2CCOCC2)nc2n(Cc3ccc(F)c(Cl)c3)ccn12", "note": "[GSK2297099]", "%Inh": 0},
      {"smiles": "Cc1nnc(-c2ccc3ncn(-c4ccc(S(C)=O)cc4)c3c2)o1", "note": "(centres unmarked)", "%Inh": 7},
      {"smiles": "CCc1nc(-c2cccc(C)c2)c(-c2ccncc2)s1", "%Inh": 0},
      {"smiles": "CCn1c(-c2ccoc2)nc2cnccc21", "note": "[SB-733887]", "%Inh": 15},
      {"smiles": "COc1cc2ncn(-c3cc(OCc4ccc(S(C)(=O)=O)cc4)c(C(N)=O)s3)c2cc1OC", "note": "[GW869979]", "%Inh": 5},
      {"smiles": "COc1ccc(-c2coc3ccc(-c4nnc(SCc5cccc(C#N)c5)o4)cc23)cc1", "%Inh": 0},
      {"smiles": "Fc1cccc(CSc2nnc(-c3ccc4c(c3)CCO4)o2)c1", "%Inh": 5},
      {"smiles": "Cc1ccc(Oc2ccc(Nc3ncnc4cc[nH]c34)cc2C)cn1", "%Inh": 0},
      {"smiles": "COc1ccc(-n2cnc3c(N)ncnc32)cc1", "note": "[SKF-97236]", "%Inh": 0},
      {"smiles": "COc1cc(Nc2nccc(N3CCC(NC(=O)C(C)c4ccc(Cl)cc4)C3)n2)cc(OC)c1OC", "note": "(centres unmarked) [GSK1379757]", "%Inh": 0},
      {"smiles": "Cc1nn2c(=O)cc(N3CCOCC3)nc2n1Cc1cccc(Cl)c1Cl", "note": "[GSK2342769]", "%Inh": 0},
      {"smiles": "COc1ccc(-c2cc3c(C)nc(N)nc3n([C@H]3CC[C@H](O)CC3)c2=O)cn1", "%Inh": 6},
      {"smiles": "COc1cc2ncn(-c3cc(OCc4ccncc4)c(C(N)=O)s3)c2cc1OC", "note": "[GSK336313]", "%Inh": 0},
      {"smiles": "COc1cc(Nc2nccc(N3CCC(NC(=O)C4COc5ccccc5O4)C3)n2)cc(OC)c1OC", "note": "(centres unmarked) [GSK1379761]", "%Inh": 58},
      {"smiles": "Nc1ncnc2c1ncn2-c1cccc(F)c1", "note": "[SKF-97560]", "%Inh": 19},
      {"smiles": "CCC(=O)c1c(-c2ccccc2)c2cc(Cl)ccc2c(=O)n1Cc1cc(C(=O)NC2CC2)n(C)n1", "%Inh": 0},
      {"smiles": "Nc1n[nH]c2ncc(-c3ccccc3)cc12", "note": "[SB-517081]", "%Inh": 0},
      {"smiles": "Cc1nc(N(C)[C@H]2CN(C(=O)CC#N)CC[C@H]2C)c2cc[nH]c2n1", "%Inh": 0},
      {"smiles": "CC(C)(C)c1ccc(C(=O)Nc2cn3cc(-c4ccccc4)ccc3n2)cc1", "%Inh": 0},
      {"smiles": "FC(F)(F)c1ccc(-c2ncn(CCCN3CCOCC3)c2-c2ccncc2)cc1", "note": "[SB-217780]", "%Inh": 0},
      {"smiles": "O=C(Nc1n[nH]c2nc(-c3ccccc3)c(Cl)cc12)C1CC1", "note": "[SB-734909]", "%Inh": 0},
      {"smiles": "COc1ccc(-c2cc3c(C)nc(N)nc3n([C@H]3CC[C@H](OCCO)CC3)c2=O)cn1", "%Inh": 12},
      {"smiles": "Cc1ccc(-c2ccc3c(ccc4sc5c(c43)NC[C@@H](C)N=C5N(C)C)n2)cn1", "%Inh": 14},
      {"smiles": "Nc1n[nH]c2nnc(-c3ccccc3)c(-c3ccccc3)c12", "note": "[GW554060]", "%Inh": 34},
      {"smiles": "CCC(=O)c1c(-c2ccccc2)c2cc(Cl)ccc2c(=O)n1Cc1ccc(C(=O)O)cc1", "%Inh": 0},
      {"smiles": "CCS(=O)(=O)c1ccc(OC)c(Nc2ncc(-c3ccc(F)cc3)o2)c1.Cl", "note": "[GW591947]", "%Inh": 0},
      {"smiles": "CCS(=O)c1ccc(-c2coc3ccc(-c4nnc(C)o4)cc23)cc1", "note": "(centres unmarked)", "%Inh": 8},
      {"smiles": "O=C(NCc1cccs1)c1cc(C(=O)c2c(Cl)cccc2Cl)c[nH]1", "note": "[GW823670]", "%Inh": 0},
      {"smiles": "COc1cccc(C2=C(N(C)c3ccccc3)C(=O)NC2=O)c1", "note": "[SB-334865]", "%Inh": 0},
      {"smiles": "OCCCNc1nccc(-c2c(-c3cccc(C(F)(F)F)c3)nn3cc(C(F)(F)F)ccc23)n1", "note": "[GW630813]", "%Inh": 32}
    ]}
  ]
}
